Compound activity from PubChem BioAssay.
The list is not random: actives were taken first. Their share in the collection is about 3.9%.
D1 PAM = human D1 dopamine receptor positive modulation; HEK293 TREx D1 cells, calcium flux, dopamine EC20 potentiation; potentiation, % at 10 µM; 0.036% of 360,000 active; AID 504651; in the data active means potentiation above about 30%; further: 0% is about no effect
D1 antagonist = blocks dopamine activation of the human D1 receptor; P21728; HEK293 TREx D1 cells, calcium flux, dopamine EC80; stronger effect = lower value; activity change, negative = inhibition, % at 10 µM; 3.2% of 360,000 active; AID 504652; in the data active means activity change below about -30%; further: on the % scale 0 is the no-effect control and ±100 the full control effect
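Compound effects on dopamine-evoked calcium signalling were measured in tetracycline-induced HEK293 Trex D1 cells. Dopamine at EC80 followed a 180 s compound pre-read, and fluorescence was tracked kinetically for 180 s more.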
D1 ag = activates the human D1 dopamine receptor. P21728. HEK293 T-REx D1 cells, calcium flux, agonist mode. activation, % at 2 µM. 1% of 360,000 active. AID 504660; in the data active means activation above about 30%; further: 0% is about no effect
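Agonism was scored from calcium flux recorded over 180 s (1 read/s) after pintool compound addition, following a 10-cycle baseline. Cells were inducible force-coupled HEK293 TREx D1, plated overnight at 30 C and loaded with no-wash calcium dye.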
Eya2 phos inh = Eya2 (human) phosphatase inhibition | recombinant Eya2, OMFP fluorescence dephosphorylation (OMFP is methylfluorescein phosphate) | Potency, µM (titrated, usually from 76.9 µM), without a hit: top-dose activity, negative = inhibition, usual class: inhibitors | 0.006% of 330,000 active | AID 488837; further: potency means the concentration at half of the fitted maximal effect; on the % scale 0 is the no-effect control and ±100 the full control effect
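Eya2 protein (added as 0.2 uM solution) was preincubated with compound for 10 min at ambient temperature in 50 mM HEPES pH 7.5, 50 mM NaCl, 5 uM MgCl2, 0.05% BSA, 1 mM DTT. OMFP (added at 50 uM) then reacted 10 min; fluorescence read at 485/525 nm.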
GALK inh = inhibitors of human galactokinase; P51570; Purified GALK, Kinase-Glo residual ATP luminescence; Potency, µM (series often up to 57.5 µM), for the others: at the highest dose activity change, negative = inhibition, most hits filed as inhibitors; 0.007% of 270,000 active; further: potency means the concentration at half of the fitted maximal effect; on the % scale 0 is the no-effect control and ±100 the full control effect
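Human GALK (5 nM) with 35 uM ATP and 100 uM galactose in 20 mM HEPES pH 8.0, 5 mM MgCl2, 60 mM NaCl, 1 mM DTT, 0.01% BSA. After 1 h at room temperature, leftover ATP was read by Kinase-Glo Plus luminescence.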
USP2a block = inhibitors of human ubiquitin-specific protease USP2a; USP2 core, Ub-CHOP2 coupled fluorogenic reporter, 485/531; Potency, µM (highest dose often 38.3 µM), for inactives: at the top dose activity change, negative = inhibition, hits mostly inhibitors; 0.01% of 330,000 active; AID 463254;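 further: potency means the concentration at half of the fitted maximal effect; plate controls were DMSO wells for no effect and full inhibition by NEM control for full effect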
Target sequence (O75604 whole entry, looked up): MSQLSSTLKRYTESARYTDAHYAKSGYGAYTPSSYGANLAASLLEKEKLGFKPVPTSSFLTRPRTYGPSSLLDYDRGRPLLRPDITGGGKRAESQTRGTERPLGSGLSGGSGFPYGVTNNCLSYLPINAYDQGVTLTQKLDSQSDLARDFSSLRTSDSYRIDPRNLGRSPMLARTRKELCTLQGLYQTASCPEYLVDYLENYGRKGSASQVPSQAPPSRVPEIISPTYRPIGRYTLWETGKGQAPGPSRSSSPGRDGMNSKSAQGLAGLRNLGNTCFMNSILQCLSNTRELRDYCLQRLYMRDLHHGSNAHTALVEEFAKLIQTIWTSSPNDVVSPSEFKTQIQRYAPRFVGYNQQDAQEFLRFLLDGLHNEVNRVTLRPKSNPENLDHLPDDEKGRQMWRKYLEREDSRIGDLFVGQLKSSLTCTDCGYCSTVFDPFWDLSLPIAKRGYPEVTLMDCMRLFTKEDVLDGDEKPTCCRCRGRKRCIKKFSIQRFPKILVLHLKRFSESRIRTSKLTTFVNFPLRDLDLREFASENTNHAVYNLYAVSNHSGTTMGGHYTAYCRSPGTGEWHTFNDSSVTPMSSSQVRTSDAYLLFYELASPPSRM
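Deubiquitinase activity read as fluorescence (485/531 nm) after Ub-CHOP2 cleavage activates the enterokinase reporter on its substrate; USP2 core 10nM, Ub-CHOP2 and substrate 25nM each, 30min compound preincubation then 60min RT; data normalized to NEM, curves fitted.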
The depositor's hits bear a star; . = not tested or not shown; [ ] = remark or other dose. Unless noted, the call rests on the fitted dose curve; in most records, active means well fitted inhibition curve with a large enough effect; inconclusive means small, poorly fitted or top-dose-only effect, or effect the other way; inactive means flat fitted curve, though single readings scatter.

SMILES | D1 PAM | D1 antagonist | D1 ag | Eya2 phos inh | GALK inh | USP2a block
Cc1c(OC(C)C(=O)NCc2ccccn2)ccc2c3c(c(=O)oc12)CCCC3 (stereo not drawn) | -7.0 | -36.9* | 6.7 | 1.0% | -4.4% | 0.3%
O=C(NCc1nc(-c2ccc(C(F)(F)F)cc2)no1)Nc1ccc(OC(F)(F)F)cc1 | -9.3 | -36.7* | 10.4 | -7.8% | . | -2.1%
CCCCn1c(N)c(NCC)c(=O)[nH]c1=O | 5.0 | 1.8 | 3.5 | -5.7% | 13.3% | -1.7%
Cc1cccc(CNCc2ccccc2)c1 | -3.9 | -10.3 | 5.3 | -4.1% | 2.5% | -0.8%
COc1ccc(O)c(C(=O)c2coc(=N)c(C(=O)Nc3ccc(SC(F)F)cc3)c2)c1 | -1.4 | -11.2 | 33.0* | -1.1% | -2.3% | 4.0%
O=C(Cc1ccccc1)Nc1ccc(C(=O)Nc2ccc(O)cc2)cc1 | 0.2 | -12.4 | 33.1* | -0.1% | -5.0% | 0.4%
COC(=O)N/N=C(\C)c1ccccc1Br | -0.7 | -31.4* | -2.4 | -8.4% | -0.5% | -0.2%
CN(Cc1ccco1)c1ncnc2ccc(-c3ccc4c(c3)OCCO4)cc12 | -1.6 | 4.0 | 0.2 | 6.0% | . | 2.1%
COc1cccc(CNCCCSc2nnnn2C)c1 | -0.5 | 1.8 | 7.5 | . | . | .
COc1ccccc1-n1cnc2cc(NS(=O)(=O)c3ccc(Br)cc3)ccc21 | -8.7 | -38.5* | 2.5 | 4.8% | -0.7% | -15.1%
COc1ccc(NC(=O)c2c(NCc3cccc(OC)c3)sc3c2CCC3)cc1 | -2.6 | -4.1 | 1.6 | . | . | .
O=C(CC1N=C2c3ccccc3N=C(SCc3ccccc3F)N2C1=O)NCc1cccs1 (stereo not drawn) | 0.1 | 15.6 | 0.3 | . | . | .
CCCCC(=O)Nc1ccc(Cl)cn1 | -0.5 | -15.4 | 0.3 | 13.4% | 0.6% | -0.3%
COc1cc(OC)cc(C(=O)Nc2ccc(N3CCOCC3)cc2N2CCOCC2)c1 | -2.8 | -51.8* | -0.6 | 11.8% | . | 0.9%
CC1CCN(S(=O)(=O)c2cnc(Cl)c(Br)c2)CC1 | -6.5 | 3.0 | 55.5* | 3.3% | 0.2% | 4.4%
O=C(C1=C(O)C(=O)N(CCN2CCOCC2)C1c1ccc([N+](=O)[O-])cc1)c1cccs1 (stereo not drawn) | -0.9 | -75.2* | 1.8 | -3.8% | . | -2.2%
CCC(Nc1ccc(-c2nc(-c3cccnc3)no2)cc1[N+](=O)[O-])c1ccccc1 (stereo not drawn) | 2.6 | -3.8 | 0.4 | . | . | .
O=C(NCCc1ccc(Cl)cc1)C(=O)NCC(c1cccs1)S(=O)(=O)c1cccs1 (stereo not drawn) | -2.1 | . | 20.7 | . | . | .
CCCCOC(=O)/C(C#N)=C/c1ccc(-c2ccc(Br)cc2)o1 | -1.4 | -6.6 | 4.5 | . | . | .
CC(NC(=O)CCNC(=O)c1ccco1)c1ccccc1 (stereo not drawn) | -5.8 | -42.3* | 0.0 | -2.3% | . | -0.5%
Cc1ccc(S(=O)(=O)N(C)c2ccc(OCC(=O)Nc3nc(-c4ccccc4)cs3)cc2)cc1 | -7.5 | -37.4* | 6.7 | -2.6% | 0.3% | -1.2%
NCCC(=O)NCCc1cnc[nH]1 | -5.2 | 24.4 | -0.7 | 15.5% | . | 1.0%
CN1C(=O)C2CN(CCc3ccccc3)CNC2N(C)C1=O (stereo not drawn) | -11.7 | -35.1* | 3.1 | 0.3% | 1.8% | -1.5%
N#Cc1ccc2c(c1)C[C@]1(c3ccsc3)OC3=C(C(=O)OC4(CCCCC4)C3)C2O1 | 6.3 | -32.0* | 1.1 | 3.2%[15.4 µM] | . | -3.8%[7.66 µM]
COc1ccc(Cl)cc1NC(=O)Cn1c(=O)n(CCC(=O)NCc2ccc3c(c2)OCO3)c(=O)c2ccccc21 | -0.5 | -27.5 | 3.0 | . | . | .
SMILES | D1 PAM | D1 antagonist | D1 ag | Eya2 phos inh | GALK inh | USP2a block
Cc1cc(C)c(-n2nnnc2SCC(=O)c2cc3ccccc3o2)c(C)c1 | -6.8 | -4.4 | 19.2 | -2.3% | . | 0.8%
Cc1ccc2c(c1)C1CN(C)CCC1N2C(=O)c1cccc(S(=O)(=O)N(C)C)c1 (stereo not drawn) | -7.1 | -7.2 | 4.6 | 5.2% | -3.3% | 2.2%
CN(CC(=O)Nc1cccc(F)c1)C(=O)c1cccc(S(=O)(=O)N2CCN(c3ccccc3)CC2)c1 | -3.5 | -4.6 | 3.3 | -8.5% | 3.3% | -2.5%
Cc1cc(C)c2c(c1)-c1c(ssc1=S)C(C)(C)N2C(=O)CSc1nncn1C | 3.8 | 13.8 | 38.9* | 11.5% | 8.2% | -7.3%
Cc1ccc(NC(=O)C(C)OC(=O)Cc2c[nH]c3ccccc23)cc1 (stereo not drawn) | -1.9 | -55.8* | -1.2 | 4.3% | . | -1.9%
CNC(=S)N1CCN(c2ccccc2OC)CC1 | -4.8 | -46.4* | -0.4 | -4.3% | -0.6% | 0.3%
CCOc1cc(CNC(=O)c2ccc3c(c2)nc2n3CCCCC2)ccc1OC | -0.8 | 0.1 | 0.0 | . | . | .
Cc1nnsc1NC(=O)OCCCl | -1.3 | -7.1 | 0.5 | 32.5% | -1.1% | 0.2%
O=C(NCCCN1CCOCC1)c1cccs1 | 6.0 | -34.6* | 8.0 | 9.4% | -0.8% | 1.3%
OCCN1CCN(c2nc(-c3ccccc3)c3cc(Br)ccc3n2)CC1 | 44.3* | 8.3 | 44.7* | 8.6% | -2.2% | -8.8%
Cc1nc(-c2cccnc2)sc1C(=O)Nc1ccc(C(F)(F)F)cc1 | -3.5 | -33.3* | 2.0 | 30.1% | -2.4% | 1.2%
O=[N+]([O-])c1ccc2nc(-c3ccccc3[N+](=O)[O-])[nH]c2c1 | -9.1 | -39.4* | 10.1 | -5.8% | -2.5% | 0.1%
CCOC(=O)c1c(C)oc2nc(C)nc(NCc3ccccc3OC)c12 | -5.2 | -36.8* | 2.0 | . | . | .
CN(C)S(=O)(=O)N1CCC(n2nccc2NC(=O)CCc2ccccc2)CC1 | 2.4 | -43.5* | 1.8 | -0.9% | 7.3% | 1.3%
CCN(CC)S(=O)(=O)c1cccc(-c2nnc(SCCOc3ccccc3C)o2)c1 | -3.6 | 0.1 | 33.5* | -3.3% | -1.3% | -0.6%
COc1ccc2ccccc2c1/C=N/NC(=O)c1cccc(Br)c1 | -3.0 | -7.1 | 2.3 | -0.5% | 1.4% | 1.3%
Cc1ccc(C)n1-c1nnc(N2CCCC(C(=O)NCc3cccc(F)c3)C2)s1 (stereo not drawn) | -2.4 | 8.5 | -0.9 | . | . | .
O=C(c1ccc(N2CCCCC2)c([N+](=O)[O-])c1)N1CCN(c2ccccn2)CC1 | -3.1 | -25.6 | -2.3 | 1.7% | 0.0% | -2.9%
CCCC(=O)OCC(=O)NCc1ccc(Cl)cc1 | -3.0 | 11.4 | 1.5 | 6.1% | 9.9% | 1.6%
COc1ccc(C(=O)NC(C)CCc2ccccc2)cc1 (stereo not drawn) | -0.6 | -2.2 | 0.3 | 5.1% | -2.1% | 1.1%
Cc1nn(-c2ccc(N3CCCC3)nn2)c(C)c1CCC(=O)Nc1ccc(F)c(Cl)c1 | -3.0 | 1.4 | 0.6 | . | . | .
CCCCc1nn2c(=O)cc(COC(=O)c3ccccc3C)nc2s1 | -3.5 | 0.7 | 3.9 | . | . | .
O=C(N/C(=C\c1cccnc1)C(=O)N1CCOCC1)c1ccco1 | -6.5 | -32.7* | 1.1 | -13.7% | 5.0% | 2.3%
